Screening data as filed in PubChem BioAssay.
miR-21 reporter: qHTS Assay for Modulators of miRNAs and/orActivators of miR-21 | Potency, µM (doses to about 38.3 µM), actives largely listed as activators | AID 2288, 2010 | HeLa miR-21 FLuc reporter, luciferase, 48 h | 340,000 tested, under 10 active;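 also: miR-21 action dims this reporter so a rising signal means less miR-21 action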
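Compounds were titrated across several concentrations (up to approximately 40 uM) and incubated 48 hours with HeLa miR-21-FLuc reporter cells (miR-21 target sequence downstream of FLuc, endogenous miR-21). Readout was firefly luciferase luminescence after lytic detection reagent.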
TDP1 cell noCPT: qHTS for Inhibitors of human tyrosyl-DNA phosphodiesterase 1 (TDP1): qHTS in cells in absence of CPT; DT40 Tdp1-/- hTDP1 cells, no CPT, ATP luminescence, 48 h; Potency, µM (doses to about 46.2 µM), most hits filed as inhibitors; 420,000 compounds, 15% hits; also: nearly all actives have a fitted effect of over 55% in size
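Camptothecin absent (DMSO only). Human TDP1-complemented DT40 knockout cells, 400 cells/well, 37 °C for minimum 48 hr; ATP measured via CellTiter-Glo, 30 min dark incubation, luminescence.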
TDP1 block: qHTS Assay for Inhibitors of Tyrosyl-DNA Phosphodiesterase (TDP1). recombinant TDP1, AlphaScreen DNA substrate cleavage. Potency, µM (top dose mostly 130 µM), actives largely listed as inhibitors. 350,000 compounds, 0.28% hits. AID 485290, 2010; also: nearly all actives have a fitted effect of over 40% in size
Target sequence (Q9NUW8 whole entry, looked up): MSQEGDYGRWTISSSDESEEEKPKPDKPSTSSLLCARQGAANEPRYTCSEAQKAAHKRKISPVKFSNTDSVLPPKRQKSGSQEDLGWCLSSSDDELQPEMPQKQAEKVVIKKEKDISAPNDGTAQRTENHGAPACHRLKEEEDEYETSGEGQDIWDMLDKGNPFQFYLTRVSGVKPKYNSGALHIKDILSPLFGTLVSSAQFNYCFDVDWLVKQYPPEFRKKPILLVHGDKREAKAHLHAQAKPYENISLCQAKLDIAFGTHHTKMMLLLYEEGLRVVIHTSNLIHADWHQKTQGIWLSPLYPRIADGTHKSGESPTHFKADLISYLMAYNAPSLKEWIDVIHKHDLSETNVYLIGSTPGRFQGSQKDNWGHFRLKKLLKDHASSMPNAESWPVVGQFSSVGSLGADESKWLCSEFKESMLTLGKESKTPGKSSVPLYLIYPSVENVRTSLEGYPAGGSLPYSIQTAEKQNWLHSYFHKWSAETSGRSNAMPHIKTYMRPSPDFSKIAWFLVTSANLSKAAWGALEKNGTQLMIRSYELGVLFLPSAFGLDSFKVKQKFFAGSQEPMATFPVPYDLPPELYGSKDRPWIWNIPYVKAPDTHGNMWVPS
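Signal: AlphaScreen proximity between streptavidin donor and anti-FITC acceptor beads on intact substrate. Reaction: Tdp1 1 nM, substrate 15 nM final, 5 min RT after 15 min compound preincubation.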
DT40 TDP1 CPT: qHTS for Inhibitors of human tyrosyl-DNA phosphodiesterase 1 (TDP1): qHTS in cells in presence of CPT; chicken DT40 Tdp1-/-;hTDP1 cells + 20 nM CPT, ATP luminescence, 48 h; Potency, µM (titrated, usually from 46.2 µM), actives largely listed as inhibitors; 420,000 compounds, 12% hits; AID 686979, 2013; also: nearly all actives have a fitted effect of over 55% in size
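Cell growth measured by CellTiter-Glo luminescence after a minimum 48 h, 37 C compound exposure with 20 nM CPT in Tdp1-knockout DT40 cells stably expressing hTDP1, seeded 400/well; qHTS titration format.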
uPA generation: qHTS for Inhibitors of Cell Surface uPA Generation | cell surface uPA generation assay, qHTS | Potency, µM (series often up to 38.3 µM), actives largely listed as inhibitors | 330,000 compounds, 0.31% hits | AID 540303, 2011; active = well fitted inhibition curve with a large enough effect; inconclusive = small, poorly fitted or top-dose-only effect; inactive = no such curve, though single readings can be large or run the other way; tested in mouse RAW 264.7 cells; also: nearly all actives have a fitted effect of over 55% in size
Of the large screens only hits and unclear results are named; the others gave an inactive call. This is a sample that favours compounds with a hit; in the whole collection about 16% have one here. Unless noted, calls follow the shape of the dose curve; as a rule, active = well fitted curve in the direction sought with a large enough effect; inconclusive = small, poorly fitted or top-dose-only effect, or another doubt; inactive = no such curve, though single readings can be large; an effect the other way counts as inactive or inconclusive.

CCCN1CCc2nc(N3CCN(CC)CC3)ncc2C1	none (no result: uPA generation)
CC(C)NC(=S)N=Nc1c(O)[nH]c2ccc(C(C)C)cc12	TDP1 cell noCPT 5.2µM, DT40 TDP1 CPT 5.8µM
CCCNC(=O)C1(CC2CC(c3ccccc3)=NO2)CCN(C(=O)C2(C)CC2)CC1 (stereo unspecified)	none (no result: miR-21 reporter, TDP1 block)
Cc1cc(C)cc(NC(=O)C2CCN(S(=O)(=O)c3cccc(-c4noc(C)n4)c3)CC2)c1	miR-21 reporter inconclusive, TDP1 cell noCPT 20.6µM, DT40 TDP1 CPT 16.4µM (no result: uPA generation)
COc1ccc(S(=O)(=O)N2CCC(C(=O)O)(c3ccccc3)CC2)cc1	none (no result: TDP1 block)
CCCc1nc2ccccc2c(=O)n1CCc1ccccc1	TDP1 cell noCPT 9.2µM, DT40 TDP1 CPT 13µM (no result: TDP1 block)
O=C(CSc1nnc(CNC(=O)c2ccco2)o1)Nc1cccc(F)c1	none
O=C(C(Sc1ccccc1)c1ccccc1)N1CCN(c2ccccc2F)CC1 (stereo unspecified)	TDP1 cell noCPT 23.1µM, DT40 TDP1 CPT inconclusive
CCC1(c2ccc(Cl)cc2)NC(=O)N(CC(=O)NC2CCCCCC2)C1=O (stereo unspecified)	TDP1 cell noCPT 23.1µM, DT40 TDP1 CPT inconclusive (no result: miR-21 reporter)
O=C(N=Nc1c(O)[nH]c2ccc(F)cc12)c1ccc(NS(=O)(=O)c2cccs2)cc1	none (no result: miR-21 reporter)
O=C(NCCSSCCNC(=O)c1ccccc1)c1ccccc1	TDP1 cell noCPT 16µM, DT40 TDP1 CPT 18µM (no result: miR-21 reporter, TDP1 block)
O=C(CSc1nnc(CNc2ccccc2)o1)N1CCN(C(=O)c2ccco2)CC1	none
O=C(OCc1cc(=O)n2ccsc2n1)c1ccccc1NCCO	TDP1 block 45µM (no result: miR-21 reporter)
O=C(Cn1ncc2c3ccccc3n(Cc3cccc(Cl)c3)c2c1=O)Nc1ccc(F)cc1F	TDP1 cell noCPT 21µM, DT40 TDP1 CPT 29µM (no result: uPA generation)
COc1ccc(CCNC(=O)/C=C/c2ccco2)cc1	TDP1 cell noCPT inconclusive, DT40 TDP1 CPT 16µM (no result: TDP1 block)
CCOC(=O)C1CCN(S(=O)(=O)c2ccc3oc(=O)ccc3c2)CC1	none (no result: TDP1 block)
C=CCN=C1N[C@@H](c2ccccc2)C(C(=O)OC)=C(C)N1CC	DT40 TDP1 CPT inconclusive (no result: TDP1 block)
C=CCn1c(SCC#N)nc2cc(Cl)ccc2c1=O	TDP1 cell noCPT 13µM, DT40 TDP1 CPT inconclusive (no result: miR-21 reporter, uPA generation)
CCN1C(=O)N[C@@H](c2ccc(Br)cc2)C(C(=O)OC)=C1C	TDP1 cell noCPT inconclusive, DT40 TDP1 CPT inconclusive
O=C(c1cccc(F)c1)N1CCCC(C(=O)N2CCCCC2)C1 (stereo unspecified)	none
Cc1ccc(CN2C(=O)CC(Nc3ccc(N4CCOCC4)cc3)C2=O)cc1 (stereo unspecified)	TDP1 cell noCPT inconclusive
Cc1ccc(C)c(CN2C(=O)c3ccccc3S(=O)c3ccc(C(=O)N4CCCCC4)cc32)c1 (stereo unspecified)	TDP1 cell noCPT 16µM, DT40 TDP1 CPT 16µM (no result: uPA generation)
COc1ccc(CCNc2nc(N3CCCCC3)nc(N3CCCCC3)n2)cc1OC	TDP1 cell noCPT 23.1µM, DT40 TDP1 CPT inconclusive
O=C(Cn1cnc2ccccc21)c1ccc(Cl)cc1	TDP1 cell noCPT inconclusive
CCCc1cc(=O)[nH]c(Nc2ccc(O)cc2C)n1	none (no result: uPA generation)
COCCNC(=O)c1ccc(Cn2c(SCC(N)=O)nc3ccccc3c2=O)cc1	none (no result: uPA generation)
Fc1ccc(-[n+]2nc(Nc3ccccc3)sc2-c2c(Cl)cccc2Cl)cc1	TDP1 cell noCPT inconclusive, DT40 TDP1 CPT 18µM, uPA generation inconclusive (no result: TDP1 block)
COc1ccccc1/C=C/C(=O)OCC(=O)NC1CC1	none (no result: miR-21 reporter)
CC(C)(C)C(=O)Nc1sc2c(c1C#N)CCN(Cc1ccccc1)C2	TDP1 cell noCPT 23µM, DT40 TDP1 CPT inconclusive (no result: TDP1 block)
COc1ccc(CN2CCN(Cc3c[nH]c4ccccc34)CC2)c(OC)c1	TDP1 cell noCPT 0.29µM (no result: miR-21 reporter, TDP1 block, uPA generation)
N/C(=N\OCC(=O)Nc1ccc(F)c(Cl)c1)c1ccccc1	TDP1 cell noCPT inconclusive, DT40 TDP1 CPT 23µM (no result: miR-21 reporter)
Cc1ccc(OCCC(=O)OCC(=O)c2ccc3c(c2)NC(=O)CO3)cc1	none (no result: miR-21 reporter)
O=S(=O)(c1cc(F)ccc1F)N1CCN(c2ccccn2)CC1	none
CCOC(=O)c1[nH]c(C)c(C(=O)NCc2ccccn2)c1C	none (no result: uPA generation)
Cc1ccc(S(=O)(=O)N2CCN(C(=O)COC(=O)/C=C/c3ccc(OC(F)F)cc3)CC2)cc1	TDP1 cell noCPT 20.6µM, DT40 TDP1 CPT inconclusive (no result: miR-21 reporter, TDP1 block)
O=C(NCC(c1ccco1)N1CCN(c2ccc(F)cc2)CC1)c1cccs1 (stereo unspecified)	TDP1 cell noCPT inconclusive, DT40 TDP1 CPT inconclusive (no result: miR-21 reporter, TDP1 block)
COc1ccc(N(C(=O)c2ccc(S(=O)(=O)N3CCCC3)cc2)C2C=CS(=O)(=O)C2)cc1 (stereo unspecified)	none
COCCN(C(=O)CSc1nc(-c2ccccc2)cn1N)c1c(N)n(Cc2ccccc2)c(=O)[nH]c1=O	none (no result: miR-21 reporter, TDP1 block)
Cc1ccc(-c2c(C(=O)N3CCN(c4cc(Cl)ccc4C)CC3)oc(=O)c3ccccc23)cc1	TDP1 cell noCPT inconclusive, DT40 TDP1 CPT inconclusive (no result: uPA generation)
Cc1ccc(C(=O)OCC(=O)NCc2cccs2)c(C)c1	none
Cc1ccnc(NC(=O)c2ccc([N+](=O)[O-])o2)c1	TDP1 cell noCPT inconclusive, DT40 TDP1 CPT 21µM
COc1ccc(/C=N/Nc2nnc(C)n2N)cc1OC(C)=O	TDP1 cell noCPT 18µM, DT40 TDP1 CPT 8.2µM (no result: TDP1 block)
Cc1ccc2nc(/C=C/c3ccc(N(C)C)cc3)ccc2c1	TDP1 cell noCPT 13µM, DT40 TDP1 CPT 13µM (no result: miR-21 reporter, TDP1 block, uPA generation)
CCc1c(C2CC2)ncn1Cc1cccc(-c2ccccc2)c1	TDP1 cell noCPT 1.8µM, DT40 TDP1 CPT 1.8µM (no result: miR-21 reporter, TDP1 block, uPA generation)
CC(=O)N1CCN(C(=O)CCc2nc3ccccc3c(=O)[nH]2)CC1	DT40 TDP1 CPT inconclusive (no result: uPA generation)
COc1ccc2[nH]cc(CCNc3ccnc(-c4ccc(C(=O)N(C)C)cc4)n3)c2c1	TDP1 cell noCPT 11.6µM, DT40 TDP1 CPT 11.6µM (no result: miR-21 reporter, TDP1 block, uPA generation)
Cc1onc(-c2ccccc2)c1C(=O)OCC(=O)N1CCCCC1	TDP1 cell noCPT inconclusive (no result: miR-21 reporter, TDP1 block, uPA generation)
COCCNC(=O)C(=O)NCC(c1cccnc1)N1CCN(c2ccccc2F)CC1 (stereo unspecified)	none (no result: uPA generation)
